# Laboratory results as given in PubChem BioAssay (NCI).
# This is part of a sample that, as a whole, favours compounds with a hit. Of some 83,000 tested, about 20% had one in any assay.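 Method: cells in 96-well plates; compound added at one concentration; 48 h incubation; percent growth measured; values under 10 scored active.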 Unmarked numbers belong to inactive results. Activity calls are given as the source filed them.
# Experiments:
# Test in all cases: NCI-60 one-dose screen, 48 h (100 = growth as untreated, 0 = no growth, -100 = all killed)
# Settings in all cases: 10 µM unless noted
# [1] = tested on: HCT-15 colon
# [2] = tested on: HT29 colon
# [3] = tested on: SNB-75 CNS
# [4] = tested on: SNB-19 CNS
# [5] = tested on: U251 CNS
# [6] = tested on: PC-3 prostate
# [7] = tested on: SK-MEL-5 melanoma
# [8] = tested on: UACC-62 melanoma
# [9] = tested on: LOX IMVI melanoma
# [10] = tested on: SK-MEL-28 melanoma
# [11] = tested on: SK-MEL-2 melanoma
# [12] = tested on: EKVX NSCLC
# [13] = tested on: SN12C renal
# [14] = tested on: UO-31 renal
# [15] = tested on: TK-10 renal
# [16] = tested on: ACHN renal
# [17] = tested on: CAKI-1 renal
# [18] = tested on: A498 renal
# [19] = tested on: CCRF-CEM leukemia
# [20] = tested on: MOLT-4 leukemia
Structure (SMILES),growth [1],growth [2],growth [3],growth [4],growth [5],growth [6],growth [7],growth [8],growth [9],growth [10],growth [11],growth [12],growth [13],growth [14],growth [15],growth [16],growth [17],growth [18],growth [19],growth [20]
CN(C)Cc1cc(C(C)(C)C)cc(Br)c1O,95.6%,81.8%,91.5%,113%,107%,90.5%,96.1%,101%,103%,112%,113%,96.8%,105%,98%,100%,108%,91.6%,90.6%,116%,
CC1=C(Cl)C(=O)c2cc(C)ccc2C1=O,100%,103%,88.9%,106%,96.2%,89.6%,101%,96%,100%,94.9%,99.9%,94.2%,93.7%,73.3%,108%,96.9%,86.7%,97.2%,102%,
O=S(=O)(Nc1ccc2ccccc2c1)c1ccc(-c2cnc(C3CC3)o2)cc1,31.5%,14.8%,-1.76% (active),35.8%,23.6%,23.4%,28.2%,32.1%,56.9%,64.9%,40.2%,41.9%,44.9%,42.5%,61.9%,36.2%,28.9%,3.93% (active),10.7%,20.2%
N#Cc1c(-c2ccc(Br)cc2)nc2c(N=Nc3ccc(S(N)(=O)=O)cc3)c(N)nn2c1N,94.3%,42.8%,56.9%,61.6%,41.3%,37.6%,45.8%,72.4%,28.9%,63.2%,43.4%,71.1%,45.6%,59.5%,73.2%,71.1%,52.5%,65%,-4.46% (active),
CS(=O)(=O)Nc1cc(-c2ccc3ncnc(Nc4ccc5c(cnn5Cc5ccncc5)c4)c3c2)cnc1Cl,92.3%,64.8%,8.94% (active),60%,52.7%,57.7%,52.5%,32.5%,22%,32.5%,-0.132% (active),75.9%,54.7%,57.5%,39.1%,89.9%,40.7%,2.83% (active),33.1%,57.1%
O=S(=O)(Nc1cc(Sc2nc3ccccc3s2)c(O)c2ccccc12)c1ccc2ccccc2c1,97.5%,115%,88.2%,106%,86.6%,77.3%,74.5%,99.1%,60.1%,116%,95.8%,101%,90.6%,70.2%,123%,97.6%,101%,96.9%,67.7%,59.1%
OC1(c2ccccc2)c2ccccc2N(c2ccccc2)c2ccc(Cl)cc21 (stereo unspecified),-44.2% (active),-77.5% (active),-57.6% (active),-91.6% (active),-87.9% (active),-75.1% (active),-97.6% (active),-92% (active),-93.6% (active),-97.1% (active),-72.1% (active),-81.8% (active),-81.6% (active),-95% (active),-95.5% (active),-99.5% (active),-9.02% (active),-62.6% (active),-13% (active),1.26% (active)
CCOc1ccc(NC(=O)Nc2ccc(OCC)cc2)cc1,106%,107%,106%,107%,99.8%,100%,104%,105%,98.3%,101%,121%,108%,104%,95.2%,107%,116%,103%,104%,107%,99.3%
COc1ccc(C2C3=C(COC3=O)N(CCO)c3cc4c(cc32)OCO4)cc1OC (stereo unspecified),77%,39.9%,71%,88.1%,97.9%,58.3%,67.9%,71.8%,77.2%,89%,93.2%,96.1%,94.8%,95.9%,105%,101%,98.4%,79%,65.2%,
COc1cc2c(c(OC)c1OC)C(=O)CC(c1cccc(C(=O)Nc3ccccc3Br)c1)O2 (stereo unspecified),88.1%,84%,76.2%,88.4%,94.8%,68.4%,80.2%,80.8%,84.2%,104%,87.7%,99.1%,80%,70.2%,94.2%,89.7%,84.6%,91%,68.9%,
C[C@@H]1CN(c2cnc(C(=O)Nc3cc(F)cc4cccnc34)cn2)C[C@H](C)N1,35.7%,35.5%,69%,92.4%,76.6%,21.2%,102%,94.3%,72.7%,94%,105%,77%,83.2%,44.1%,72.2%,32.3%,66.2%,67.4%,26.9%,33%
COc1ccc(C2CC(n3ccnc3)c3cc(OC)c(OC)c(OC)c32)cc1O (stereo unspecified),59.9%,102%,90.2%,93.7%,80.4%,60.7%,53.1%,65.5%,86.4%,78.3%,89.6%,101%,104%,79.9%,101%,86.4%,74.5%,88.3%,90.9%,90%
CCCCCCCCn1ccc2cc(NC(=O)CN3CCN(c4cc(C)nc(Cl)n4)CC3)ccc21,76.3%,77.3%,82.9%,88.9%,89.5%,61.4%,59.3%,64.5%,94.2%,90.9%,109%,64.4%,100%,63.5%,95.1%,86.3%,92.6%,97.5%,-35.7% (active),26.2%
O=C(CCCCCCCC(=O)N1CCCCC1)N1CCCCC1,96.8%,106%,78.8%,105%,102%,95.3%,97.1%,91%,88.1%,102%,103%,100%,99.4%,71.4%,97.3%,97.8%,89.4%,94.2%,116%,
CCCCCCCCCCCCCCCCCCOc1ccccc1CC(=O)NCC[N+](C)(C)C,87.4%,12.5%,22.9%,12.5%,-58.5% (active),-33% (active),63.7%,42%,33.4%,80.1%,68.8%,89.3%,23.5%,80.2%,-21.4% (active),78.3%,18.7%,65.6%,-5.38% (active),17.1%
COc1cc(C=Nc2oc(-c3ccccc3)c(-c3ccccc3)c2C#N)cc(CN2CCCC2)c1O,103%,107%,66.8%,94.6%,93.2%,86.8%,104%,86.5%,96.5%,112%,105%,91.8%,91.8%,68%,123%,85.1%,77.3%,64.4%,102%,104%

Structure (SMILES),growth [1],growth [2],growth [3],growth [4],growth [5],growth [6],growth [7],growth [8],growth [9],growth [10],growth [11],growth [12],growth [13],growth [14],growth [15],growth [16],growth [17],growth [18],growth [19],growth [20]
CC(C)(Sc1cc(C(C)(C)C)c(O)c(C(C)(C)C)c1)Sc1cc(C(C)(C)C)c(OC(=O)CCC(=O)O)c(C(C)(C)C)c1,22%,24.2%,94.2%,47.4%,34.4%,35.5%,50.1%,6.79% (active),56.1%,54.1%,23.4%,44.1%,34.2%,33.2%,60.5%,44.5%,54.5%,63.6%,35.8%,
C=C1C(=O)O[C@H]2[C@H]1CC/C(COC(=O)NCc1ccc(Cn3c(=O)sn(-c4ccc(I)cc4)c3=O)cc1)=C\CC[C@@]1(C)O[C@@H]21,57%,34.1%,81.6%,107%,83.6%,77.5%,98.3%,81.2%,69.4%,93.9%,89.7%,98.4%,79.1%,54.4%,79.9%,69.7%,71.5%,87.7%,-14.3% (active),
CCN1C(=O)N(CC)C2C1NN=c1s/c(=C\c3ccc(OC)cc3)c(=O)n12 (stereo unspecified),10.3%,3.44% (active),23%,26.9%,7.45% (active),26.5%,-10.8% (active),23.9%,17.1%,56.4%,34.5%,51.9%,24.9%,39.3%,66.2%,28.5%,25.5%,11.8%,9.06% (active),14%
O=C1Nc2ccccc2/C1=N/N1C(=O)CN(CCCl)C1=O,105%,99.1%,86.8%,97.1%,102%,99%,97.5%,90.5%,100%,111%,103%,102%,94.2%,86%,102%,107%,89.1%,95.6%,99.3%,
Cc1cc(=O)oc2cc(Oc3nc(Br)cn4c(Br)cnc34)ccc12,95.6%,99.9%,-2.07% (active),74.6%,47.6%,82.1%,40.3%,85.2%,74.3%,104%,78%,75.6%,75.8%,58.8%,114%,65.8%,95.7%,97.4%,106%,87.5%
Nc1c(C(=O)Nc2cccc3ncccc23)sc2nc3c(cc12)CN(Cc1ccccc1)CC3,74.2%,81.7%,84.2%,82.3%,88%,77%,19.2%,53.5%,88.6%,81.7%,57.3%,76.4%,82.1%,70.2%,89.4%,88.6%,74.1%,72.1%,69.6%,48.5%
CCN1C(=O)N(c2ccccc2)C2NC(=S)N(/N=C/C=C/c3ccccc3OC)C21 (stereo unspecified),8.49% (active),7.61% (active),25.2%,32.7%,15.6%,29.3%,-14.1% (active),32.6%,15.4%,57.7%,50.8%,54%,17.9%,34.7%,75.7%,29.2%,19.5%,3.46% (active),11.4%,13.3%
COc1cc(-c2nccc3[nH]c(-c4cccc5[nH]ccc45)nc23)cc(OC)c1OC,17.6%,-3.78% (active),73.6%,49.1%,13.6%,11.8%,-45.8% (active),51.4%,20.6%,76.9%,35.8%,46.3%,40.9%,34%,34.7%,17%,31.4%,-6.89% (active),11.7%,
CCN(CC)CCn1c2ccc(OC)cc2c2sc3cc(O)ccc3c(=O)c21,18.7%,15.1%,78.8%,25.8%,27.4%,32%,76.1%,54.8%,-30.4% (active),68.8%,61.2%,47.3%,23.6%,23.9%,82.2%,4.69% (active),58.1%,43.8%,13.9%,
COc1ccccc1S(=O)(=O)Nc1ccc2c3c(cc(CCC(=O)NCCCCNc4cccc5c4C(=O)N(C4CCC(=O)NC4=O)C5=O)cc13)C(=O)N2C (stereo unspecified),68.4%,48.4%,-26.1% (active),7.56% (active),61.4%,3.96% (active),-33% (active),43.9%,21.4%,13.3%,11%,71%,7.95% (active),55.2%,58%,92.4%,37.5%,15.6%,-0.604% (active),0.837% (active)
CC(C)NS(=O)(=O)/N=C1\NC(=O)NC1=C(Cl)Cl,86.3%,99%,104%,94.3%,90.6%,94.5%,92.8%,84.5%,94.8%,108%,95.6%,103%,94.8%,102%,116%,113%,91.6%,116%,81.4%,
COc1ccc(C=Nc2c(C(=O)Nc3cccc(Cl)c3C)sc3nc(C)c(C(=O)/C=C/c4ccc(OC)cc4)cc23)cc1,19.6%,9.21% (active),-11.3% (active),11.7%,23.6%,32.8%,3.54% (active),7.41% (active),19%,38.3%,42.2%,43.2%,21%,35.9%,36.5%,36.1%,24%,-4.79% (active),19.7%,52.2%
COCCn1cc(-c2nc(-c3c[nH]c4ncccc34)cs2)c2ccccc21,20.3%,50.2%,47.2%,88.6%,72%,33.2%,34.3%,64.4%,66.9%,89.4%,77.5%,16.4%,77.8%,41%,36.2%,67.6%,62.7%,44.7%,56.6%,
COCC(=O)Oc1cc(-c2ccc(C)cc2C)c(OC(=O)COC)c(-c2ccc(C)cc2C)c1,10.2%,34.3%,80.4%,60.9%,46.7%,43.4%,13.7%,45.1%,35.6%,87.9%,28.9%,57.1%,56.4%,47.7%,70.9%,-18% (active),9.83% (active),68.7%,38.9%,21.7%
Cc1cc(C)c2c(c1)N(C)c1ncnc(-n3c(C)nc4cc(C)ccc43)c1CC2C (stereo unspecified),32.6%,34.3%,29.4%,50.4%,34.5%,24.7%,13.6%,31.6%,43.1%,59%,46.7%,45.2%,62.3%,39%,53.3%,39.4%,37.3%,0.985% (active),21.6%,
